# Test results: PubChem BioAssay (EPA / NIEHS)
# Activity calls are given as the source filed them. The calls were made as follows: active = hit-call score of the fitted dose curve at least 0.9, where 1 is the maximum; inactive = score below 0.9.
# Experiments:
# [1] = APR_HepG2_NuclearSize_24hr: Apredica 24-hour HepG2 Assay for Nuclear Size (AID 2282907); details: high-content imaging, actives raise or lower the signal
# Method in brief: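 Compounds in DMSO (final 0.5%) were added to human HepG2 hepatoma cells at ten concentrations up to 200 uM for 24 hr. Fixed nuclei were stained with Hoechst 33342, and nuclear diameter was quantified from automated images.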
# [2] = APR_HepG2_CellLoss_24hr: Apredica 24-hour HepG2 Assay for Cell Loss (AID 2282908); details: high-content imaging;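 as to AC50: fit in both directions so a hit may be cell loss or gain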
# Method in brief: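 Cell number is quantified by fluorescence imaging of Hoechst 33342-stained nuclei following dosing at 0.39–200 uM in 0.5% DMSO. Curves are fitted in both directions from the DMSO baseline.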
# [3] = APR_HepG2_MicrotubuleCSK_24hr: Apredica 24-hour HepG2 Assay for Microtubule CSK Stabilty (AID 2282909); details: HepG2 microtubule cytoskeleton imaging, actives raise or lower the signal
# Method in brief: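 Steps: dose HepG2 for 24 h (0.39–200 uM, 0.5% DMSO); fix 30 min in 3.7% formaldehyde at room temperature; permeabilize; stain alpha-tubulin 60 min; image microtubule cytoskeleton at 20x. Signal change fitted in both directions relative to DMSO.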
# [4] = APR_HepG2_MitoticArrest_24hr: Apredica 24-hour HepG2 Assay for Mitotic Arrest (AID 2282910); details: high-content imaging, actives raise or lower the signal
# Method in brief: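 Compounds are dosed onto HepG2 cells across ten concentrations up to 200 uM for 24 hr. Cells are then fixed in 3.7% formaldehyde, permeabilised, and labelled for phospho-histone H3 and nuclei; images are scored by cell cycle analysis and fitted bidirectionally relative to DMSO.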
# [5] = APR_HepG2_MitoMembPot_24hr: Apredica 24-hour HepG2 Assay for Mitochondrial Membrane Potential (AID 2282911); details: imaging, actives raise or lower the signal
# Method in brief: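 Mitochondrial dye uptake (MitoTracker Red CMXRos, 250 nM, 30 min pre-fixation) in HepG2 after 24 hr compound exposure, 0.39–200 uM; ArrayScan images at 20x, activity fitted in both directions relative to DMSO.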
# [6] = APR_HepG2_MitoMass_24hr: Apredica 24-hour HepG2 Assay for Mitochondrial Mass (AID 2282912); details: high-content imaging, actives raise or lower the signal
# Method in brief: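 The liver line HepG2 was dosed in duplicate across a 0.39–200 uM series, with final DMSO held at 0.5% v/v, and harvested at 24 hr. High-content imaging measured mitochondrial dye staining.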
# [7] = APR_HepG2_CellCycleArrest_72hr: Apredica 72-hour HepG2 Assay for Cell Cycle Arrest (AID 2282914); details: high-content imaging, actives raise or lower the signal
# Method in brief: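 Using multiplexed high-content imaging, HepG2 nuclei stained with Hoechst 33342 (2 ug/mL) were analysed for DNA content after fixation and permeabilization. Treatment lasted 72 hr across 0.39–200 uM in duplicate with final DMSO 0.5% v/v; DMSO served as negative control.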
# [8] = APR_HepG2_CellLoss_72hr: Apredica 72-hour HepG2 Assay for Cell Loss (AID 2282915); details: high-content imaging
# Method in brief: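 Cell number comes from Hoechst 33342-labelled nuclei, imaged at 20x after 3.7% formaldehyde fixation. Dosing was 0.39–200 uM, ten concentrations in duplicate, 0.5% DMSO final, for 72 h. Bidirectional fit relative to DMSO baseline.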
# [9] = APR_HepG2_P-H2AX_72hr: Apredica 72-hour HepG2 Assay for H2AX Phosphorylation (AID 2282916); details: imaging, actives raise or lower the signal;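 also: phospho-histone H2A.x immunostain intensity per cell marking DNA damage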
# Method in brief: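 Following 72 hr treatment with 0.39–200 uM compound, HepG2 cells were formaldehyde-fixed, permeabilized and stained for phospho-H2A.x; signal was measured by high-content imaging and fitted bidirectionally against DMSO controls.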
# [10] = APR_HepG2_MitoMembPot_72hr: Apredica 72-hour HepG2 Assay for Mitochondrial Membrane Potential (AID 2282917); details: imaging, actives raise or lower the signal
# Method in brief: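 Membrane potential read by MitoTracker Red CMXRos (250 nM, 30 min, pre-fixation) fluorescence imaging of HepG2 after 72 hr exposure. Ten concentrations, 0.39–200 uM, duplicate wells, 0.5% DMSO; fitted in both directions against DMSO baseline.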
# [11] = APR_HepG2_MitoticArrest_72hr: Apredica 72-hour HepG2 Assay for Mitotic Arrest (AID 2282918); details: high-content imaging, actives raise or lower the signal
# Method in brief: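 Using high-content imaging of fixed HepG2 cells, phospho-histone H3 signal was measured following a 72 hr incubation with ten-point compound dilutions up to 200 uM. DMSO served as the negative control and baseline for bidirectional curve fitting.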
# [12] = APR_HepG2_MicrotubuleCSK_72hr: Apredica 72-hour HepG2 Assay for Microtubule CSK Stabilty (AID 2282919); details: HepG2 microtubule cytoskeleton, high-content imaging, actives raise or lower the signal
# Method in brief: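 Read-out is tubulin fluorescence intensity from high-content imaging of HepG2 cells, with nuclei identified by Hoechst 33342. Treatment lasts 72 h at 0.39–200 uM, and curves are fitted bidirectionally against the DMSO negative control.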
# [13] = APR_HepG2_StressKinase_72hr: Apredica 72-hour HepG2 Assay for Stress Kinase (AID 2282921); details: HepG2 stress kinase (phospho-c-Jun) imaging, actives raise or lower the signal
# Method in brief: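 Fluorescence intensity of Cy3-tagged anti-phospho-c-Jun antibody, quantified per cell from Hoechst-defined nuclei across six images per well, served as the read-out following 72 h exposure (0.39–200 uM, 0.5% v/v DMSO).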
# [14] = APR_HepG2_StressKinase_24hr: Apredica 24-hour HepG2 Assay for Stress Kinase (AID 2282922); details: HepG2 stress kinase (phospho-c-Jun) imaging, actives raise or lower the signal
# Method in brief: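 HepG2, 24 hr dosing, 0.39–200 uM in duplicate, 0.5% DMSO; formaldehyde fix (3.7%), 0.5% Triton X-100; anti-phospho-c-Jun + Cy3 secondary, Hoechst counterstain; ArrayScan imaging; bidirectional curve fit vs DMSO baseline.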
# [15] = APR_HepG2_p53Act_72hr: Apredica 72-hour HepG2 Assay for p53 Activation (AID 2282923); details: high-content imaging, actives raise or lower the signal;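 also: average cellular p53 protein immunofluorescence intensity in HepG2 cells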
# Method in brief: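 HepG2 monolayers receive test compounds in duplicate at ten concentrations (0.39 through 200 uM) for 72 hr. They are then formaldehyde-fixed, antibody-labelled for p53, Hoechst-stained and imaged, with activity fitted bidirectionally versus DMSO.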
# [16] = APR_HepG2_MitoMass_72hr: Apredica 72-hour HepG2 Assay for Mitochondrial Mass (AID 2282924); details: high-content imaging, actives raise or lower the signal;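 also: MitoTracker Red CMXRos stain intensity per cell imaged as mitochondrial mass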
# Method in brief: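 HepG2, 72 hr cmpd, 10 conc 0.39–200 uM in dup, DMSO 0.5% v/v. MitoTracker Red CMXRos 250 nM 30 min pre-fix; formaldehyde 3.7% fix 30 min RT. HCS imaging, gain/loss fit vs DMSO.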
# [17] = APR_HepG2_NuclearSize_72hr: Apredica 72-hour HepG2 Assay for Nuclear Size (AID 2282925); details: high-content imaging, actives raise or lower the signal
# Method in brief: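 HepG2; cpd 0.39–200 uM, 10 conc, duplicate; 72 h; DMSO 0.5% v/v; fix 3.7% formaldehyde 30 min RT; Triton permeabilization; Hoechst 2 ug/mL; HCS imaging 20x; nuclear diameter; gain/loss fit vs DMSO.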
# [18] = APR_HepG2_StressKinase_1hr: Apredica 1-hour HepG2 Assay for Stress Kinase (AID 2282906); details: HepG2 stress kinase (phospho-c-Jun) imaging, actives raise or lower the signal
# Method in brief: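 HepG2 cells dosed 0.39-200 uM (0.5% DMSO) for 1 h, then formaldehyde-fixed. Stress kinase read by phospho-c-Jun immunofluorescence using high-content imaging; bidirectional fit vs DMSO.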
structure (smiles),measurement,setting,value
O=C(c1ccccc1)C1CCCCC1,outcome,[1],inactive
same,outcome,[2],inactive
same,outcome,[3],inactive
same,outcome,[4],inactive
same,outcome,[5],inactive
same,outcome,[6],inactive
same,outcome,[7],inactive
same,outcome,[8],inactive
same,outcome,[9],inactive
same,outcome,[10],inactive
same,outcome,[11],inactive
same,outcome,[12],inactive
same,outcome,[13],inactive
same,outcome,[14],inactive
same,outcome,[15],inactive
same,outcome,[16],inactive
same,outcome,[17],inactive
CCCCC(CC)COC(=O)c1ccccc1C(=O)O (stereo not drawn),outcome,[18],inactive
same,outcome,[1],inactive
same,outcome,[2],inactive
same,outcome,[3],inactive
same,outcome,[4],inactive
same,outcome,[5],inactive
same,outcome,[6],inactive
same,outcome,[7],inactive
same,outcome,[8],inactive
same,outcome,[9],inactive
same,outcome,[10],inactive
same,outcome,[11],inactive
same,outcome,[12],inactive
same,outcome,[13],inactive
same,outcome,[14],inactive
same,outcome,[15],inactive
same,outcome,[16],inactive
same,outcome,[17],inactive
COC(=O)c1c(Cl)nn(C)c1S(=O)(=O)NC(=O)Nc1nc(OC)cc(OC)n1,outcome,[18],inactive
same,outcome,[1],inactive
same,outcome,[2],inactive
same,outcome,[3],inactive
same,outcome,[4],inactive
same,outcome,[5],inactive
same,outcome,[6],inactive
same,outcome,[7],inactive
same,outcome,[8],inactive
same,outcome,[9],inactive
same,outcome,[10],inactive
same,outcome,[11],inactive
same,outcome,[12],inactive
same,outcome,[13],inactive
same,outcome,[14],inactive
same,outcome,[15],inactive
same,outcome,[16],inactive
same,outcome,[17],inactive
CCCN(CCC)C(=O)SCC,outcome,[18],inactive
same,outcome,[1],inactive
same,outcome,[2],inactive
same,outcome,[3],inactive
same,outcome,[4],inactive
same,outcome,[5],inactive
same,outcome,[6],inactive
same,outcome,[7],inactive
same,outcome,[8],inactive
same,outcome,[9],inactive
same,outcome,[10],inactive
same,outcome,[11],inactive
same,outcome,[12],inactive
same,outcome,[13],inactive
same,outcome,[14],inactive
same,outcome,[15],inactive
same,outcome,[16],inactive
same,outcome,[17],inactive
OB(O)O,outcome,[18],inactive
same,outcome,[1],inactive
same,outcome,[2],inactive
same,outcome,[3],inactive
same,outcome,[4],inactive
same,outcome,[5],inactive
same,outcome,[6],inactive
same,outcome,[7],inactive
same,outcome,[8],inactive
same,outcome,[9],inactive
same,outcome,[10],inactive
same,outcome,[11],inactive
same,outcome,[12],inactive
same,outcome,[13],inactive
same,outcome,[14],inactive
same,outcome,[15],inactive
same,outcome,[16],inactive
same,outcome,[17],inactive
COC(=O)CSc1cc(N=c2sc(=O)n3n2CCCC3)c(F)cc1Cl,outcome,[18],inactive
same,outcome,[1],inactive
same,AC50,[2],103 µM (active)
same,outcome,[3],inactive
same,outcome,[4],inactive
same,outcome,[5],inactive
same,outcome,[6],inactive
same,outcome,[7],inactive
same,AC50,[8],98.9 µM (active)
same,outcome,[9],inactive
same,outcome,[10],inactive
same,outcome,[11],inactive
same,outcome,[12],inactive
same,outcome,[13],inactive
same,outcome,[14],inactive
same,outcome,[15],inactive
same,outcome,[16],inactive
same,outcome,[17],inactive
CCC(O)=C1C(=O)CC(C(=O)O)CC1=O (stereo not drawn),outcome,[18],inactive
same,outcome,[1],inactive
same,outcome,[2],inactive
same,outcome,[3],inactive
same,outcome,[4],inactive
same,outcome,[5],inactive
same,outcome,[6],inactive
same,outcome,[7],inactive
same,outcome,[8],inactive
same,outcome,[9],inactive
same,outcome,[10],inactive
same,outcome,[11],inactive
same,outcome,[12],inactive
same,outcome,[13],inactive
same,outcome,[14],inactive
same,outcome,[15],inactive
same,outcome,[16],inactive
same,outcome,[17],inactive
C=CCOC(Cn1ccnc1)c1ccc(Cl)cc1Cl (stereo not drawn),outcome,[18],inactive
same,outcome,[1],inactive
same,AC50,[2],55.8 µM (active)
same,outcome,[3],inactive
same,outcome,[4],inactive
same,outcome,[5],inactive
same,outcome,[6],inactive
same,outcome,[7],inactive
same,AC50,[8],78.2 µM (active)
same,outcome,[9],inactive
same,outcome,[10],inactive
same,AC50,[11],78.5 µM (active)
same,AC50,[12],43.1 µM (active)
same,outcome,[13],inactive
same,outcome,[14],inactive
same,outcome,[15],inactive
same,outcome,[16],inactive
same,outcome,[17],inactive
